Assay outcomes: PubChem, National Center for Advancing Translational Sciences (NCATS)
Shown are actives, neighbours in structure and some others; about 11% of the full set was active somewhere.
Tau fluor counter: Counterscreen qHTS for Inhibitors of Tau Fibril Formation, Fluorescence Polarization; AID 1463, 2008; actives 0.93% (n = 280,000); tau K18 P301L Alexa594 fluorescence, heparin fibrillization; Potency, µM (highest dose often 57.7 µM), without a hit: top-dose activity change, negative = decrease; further: potency means the concentration at half of the fitted maximal effect; nearly all actives have a fitted effect of over 55% in size
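Human tau K18 P301L (15 uM unlabeled, 0.24 uM Alexa 594-labeled) in 100 mM sodium acetate pH 7 with 20 uM heparin, 6 hr at 37 C. ThT 30 uM added, 1 hr ambient; Alexa 594 FP and total fluorescence read at 555/632 nm.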
FBPA coupling cs: qHTS Assay for Inhibitors of Fructose-1,6-bisphosphate Aldolase from Giardia Lamblia: Coupling assay counterscreen; coupling enzyme system counterscreen, AmpLite Red fluorescence; activity change, negative = inhibition, % at 58.2 µM, hits read low; actives 0.67% (n = 290,000); AID 2472, 2010; in the data active means activity change below about -30%
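Counterscreen lacking aldolase: glyceraldehyde-3-phosphate coupling-enzyme reagent preincubated 10 min at RT with compound (at 57.5 uM final), then substrate/coupling system with AmpLite Red added; fluorescence read at 525/598 nm after 20 min RT.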
G9a block: qHTS Assay for Inhibitors of Histone Lysine Methyltransferase G9a; Histone-lysine N-methyltransferase EHMT2 (Homo sapiens), Q96KQ7; G9a H3K9 monomethylation, AlphaScreen, 2 h; Potency, µM (doses to about 102 µM), inactives show top-dose activity, negative = inhibition, usual class: inhibitors; actives 8.8% (n = 350,000); AID 504332, 2011; further: potency means the concentration at half of the fitted maximal effect; nearly all actives have a fitted effect of over 75% in size
Target sequence (Q96KQ7 913-1193 limits assumed): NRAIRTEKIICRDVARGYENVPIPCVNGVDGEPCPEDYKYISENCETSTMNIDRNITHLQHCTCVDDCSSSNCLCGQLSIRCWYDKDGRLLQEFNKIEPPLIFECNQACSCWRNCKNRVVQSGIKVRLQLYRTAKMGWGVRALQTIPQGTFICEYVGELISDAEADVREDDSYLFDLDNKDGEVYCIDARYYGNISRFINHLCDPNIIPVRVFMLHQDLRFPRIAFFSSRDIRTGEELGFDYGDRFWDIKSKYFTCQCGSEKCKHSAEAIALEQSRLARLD
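Compounds were preincubated with 20 nM G9a for 15 min, after which biotinylated H3K9 peptide (500 nM) and SAM (20 uM) started a 2 h room-temperature reaction. Monomethylated product was quantified by antibody-based AlphaScreen chemiluminescence.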
Tau ThT inhib: qHTS for Inhibitors of Tau Fibril Formation, Thioflavin T Binding. Microtubule-associated protein tau (Homo sapiens), P10636. recombinant tau K18 P301L, heparin-induced fibrillization, ThT fluorescence. Potency, µM (highest dose often 57.4 µM), for the others: top-dose activity, negative = inhibition, actives largely listed as inhibitors. actives 2.1% (n = 270,000); further: potency means the concentration at half of the fitted maximal effect; nearly all actives have a fitted effect of over 55% in size
Target sequence (P10636 561-689 P618L limits assumed): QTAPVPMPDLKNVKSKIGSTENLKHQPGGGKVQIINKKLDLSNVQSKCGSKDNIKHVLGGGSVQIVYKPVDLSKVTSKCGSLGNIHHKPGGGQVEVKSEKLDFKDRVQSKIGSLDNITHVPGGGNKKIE
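Fibril formation assay: tau K18 P301L at 15 uM with trace Alexa 594 label, heparin inducer 20 uM, pH 7 sodium acetate buffer, 37 C for 6 hr; endpoint ThT signal.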
Sfp inh: qHTS Assay for Inhibitors of Bacillus subtilis Sfp phosphopantetheinyl transferase (PPTase). Biochemical Sfp PPTase activity, qHTS. Potency, µM, without a hit: largest response in the series, negative = inhibition, hits mostly inhibitors. actives 3.5% (n = 310,000);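 further: the enzyme is Sfp with the accession as filed and its product quenches rhodamine fluorescence; potency means the concentration at half of the fitted maximal effect; 0% = enzyme reaction without inhibitor and -100% = no enzyme wells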
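Sfp 15 nM + cpd, 15 min RT; start w/ rhodamine-CoA 5 uM, BHQ-2-YbbR 12.5 uM (final); 50 mM Hepes pH 7.6, 10 mM MgCl2, 0.01% NP-40, 0.01% BSA; read 525/598 nm at 0 and 30 min.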
Tau fibril FP: qHTS for Inhibitors of Tau Fibril Formation, Fluorescence Polarization. Microtubule-associated protein tau (Homo sapiens), P10636. K18 P301L tau heparin fibrillization, Alexa594 FP, 6 h. Potency, µM (titrated, usually from 57.7 µM), for the others: at the top dose activity, negative = inhibition, hits mostly inhibitors. actives 0.39% (n = 280,000). AID 1468, 2008; further: potency means the concentration at half of the fitted maximal effect; nearly all actives have a fitted effect of over 55% in size
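Steps: dispense K18 P301L tau (15 uM plus 0.24 uM Alexa 594 tracer, final) in pH 7 sodium acetate; add compound; add heparin (20 uM final); incubate 6 hr, 37 C; add ThT (30 uM final); after 1 hr ambient, read FP.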
An asterisk follows results filed as active; ? = inconclusive; . = not tested or not shown; ! = not confirmed by another sample; [ ] = remark or other dose. Unless noted, the call rests on the fitted dose curve; in most records, active means well fitted curve in the direction sought with a large enough effect; inconclusive means small, poorly fitted or top-dose-only effect, or another doubt; inactive means no such curve, though single readings can be large; an effect the other way counts as inactive or inconclusive. Unless noted, on the % scale 0 is the no-effect control and ±100 the full control effect.

SMILES	Tau fluor counter	FBPA coupling cs	G9a block	Tau ThT inhib	Sfp inh	Tau fibril FP
Cc1ccc(C)c(N=Nc2ccc(O)c3ncccc23)c1	-26%	-7	11µM*	?	6%	15%
Clc1ccccc1-c1nn2c(Cn3cnc4ccccc43)nnc2s1	0%	2	2.8µM*	-2%	45µM*	-5%
CN1C(=O)N(CC(=O)Nc2cccc(S(=O)(=O)N(C)c3ccccc3)c2)C(=O)C12CCCCC2	.	.	56µM*	.	.	.
COC(=O)/C=C1/SC(=NC(=O)c2ccc(F)cc2)NC1=O	-15%	-1	?	?	28µM*	-14%
Cc1ccc(-c2ccc(C(=O)Nc3ccccc3)o2)c2ccccc12	-29%	-14	40µM*	?	40µM*	-14%
CC1=C/C(=N\OS(=O)(=O)c2ccccc2)C(C(C)C)=CC1=O	-26%	-70*	8.9µM*	10µM*	-28%	?
O=C(NCc1nc2ccccc2[nH]1)C1=C[C@H](C2CC2)C[C@H](OCc2ccc(CO)cc2)O1	-3%	5	25%[59 µM]	6%	-1%	-4%
CCOC(=O)c1c(NC(=O)C(C)Sc2cccc[n+]2[O-])sc2c1CCN(Cc1ccccc1)C2 (stereo not given)	-2%	-1	8.9µM*	?	17%	?
N#CCN1CCC(c2cc(-c3ccco3)n[nH]2)CC1	-9%	-28	-42%	?	11µM*	1%
CCC1CCCCN1C(=S)NC(=O)c1cccc([N+](=O)[O-])c1 (stereo not given)	.	.	45µM*	.	6%	.
CC(C)=CCc1c2c(c3occ(-c4ccc(O)cc4)c(=O)c3c1O)C=CC(C)(C)O2	3.2µM*[quencher]	-7	20µM*!	?	0%	22µM*
CN(C)CCCN(C(=O)c1ccc(S(=O)(=O)N(C)C2CCCCC2)cc1)c1nc2ccc(F)cc2s1	.	.	45µM*	.	-20%	.
Cc1ccc(CNC(=O)c2c(Nc3ccccc3C)sc(C(=O)c3ccc(F)cc3)c2N)cc1	?	.	?	?	.	9%
CCCCN(C(=O)C(C)Oc1ccc(Cl)cc1)c1c(N)n(CCCC)c(=O)[nH]c1=O (stereo not given)	.	.	50µM*	.	.	.
CCn1c(NCc2cccs2)nc2ccccc21	2%	-4	-4%[12.7 µM]	-6%	14%	6%
CS(=O)(=O)N1CCc2cc(C(=O)Nc3cccc(F)c3)ccc21	-7%	.	-2%[59 µM]	9%	.	?
O=C(CCN1C(=O)c2ccccc2C1=O)N1CCN(Cc2ccccc2)CC1	-8%	0	7%[59 µM]	-10%	-6%	-6%
O=C(NC(=S)N1CCCCC1)c1csc([N+](=O)[O-])c1	6%	0	25µM*	6%	-3%	-1%
CC1CCCCN1CCCNC(=O)CCCN1C(=O)c2cccnc2Sc2ccccc21 (stereo not given)	.	.	.	.	12%	.
COc1ccc(-n2c(-c3cccc(C)c3[N+](=O)[O-])n[nH]c2=S)cc1	2%	-1	3.2µM*	-4%	16%	6%
CC(Sc1nncs1)C(=O)Nc1ccc2c(c1)OCO2 (stereo not given)	-6%	0	-40%	-13%	3%	-1%
O=C(c1ccc(F)cc1)C1CCN(CCn2c(=O)[nH]c3ccccc3c2=O)CC1	-14%	2	22%[59 µM]	-10%	5%	6%
CC(=O)c1cccc(NC(=O)COC(=O)c2ccc(S(C)(=O)=O)c([N+](=O)[O-])c2)c1	?	0	-42%	?	5%	3%
O=C(CN1C(=O)C2CCCCC2C1=O)OCC(=O)c1ccc(Cl)s1 (stereo not given)	-6%	0	4%	0%	15%	-3%
CC(C)C1Nc2ccc(C(=O)O)cc2C2C=CCC21 (stereo not given)	10%	-5	10µM*	9%	28µM*	8%
SMILES	Tau fluor counter	FBPA coupling cs	G9a block	Tau ThT inhib	Sfp inh	Tau fibril FP
CCC(Oc1ccccc1)C(=O)Nc1ccc(OCc2cc(=O)n3ccc(C)cc3n2)cc1 (stereo not given)	-2%	.	-4%[59 µM]	5%	.	-11%
N=C1CCCN1c1ccccc1O	-4%	-2	.	-1%	13%	1%
CCN(CC)C(=O)COC(=O)c1cc(-c2ccco2)nc2ccccc12	-12%	-3	4µM*	?	-8%	-8%
S=c1[nH]nc(CSc2nc3ccccc3s2)n1C1CCCCC1	?	1	10µM*	-17%	-16%	8%
Cn1c(=O)c([N+](=O)[O-])c(-n2ccnc2)c2ccccc21	-19%	2	?	?	56µM*	-5%
CC[C@H](C)C(=O)O[C@H]1C[C@H](O)C=C2C=C[C@H](C)[C@H](CC[C@@H](O)C[C@@H](O)CC(=O)O)[C@H]21	-1%	0	.	-1%	28%	-2%
O=C(COC(=O)c1cccc(S(=O)(=O)N2CCCC2)c1)NCc1ccccc1	-9%	3	-4%[59 µM]	0%	2%	-2%
CCOC(=O)C1=C(C)N=c2s/c(=C\c3cccn3C)c(=O)n2C1c1cccc(OC)c1OC (stereo not given)	-21%	-3	?	?	16µM*	-7%
COc1ccc(S(=O)(=O)N2CCCCC2)cc1NC(=O)Cc1cccs1	.	.	3%[59 µM]	.	.	.
COc1ccc2oc(=O)c(-c3csc(Nc4ccc(O)cc4)n3)cc2c1	3.2µM*[quencher]	-5	?	2.2µM*	25µM*	-15%
S=c1[nH]nc(-c2cc(-c3ccccc3)n[nH]2)n1/N=C/C=C/c1ccco1	?	-3	1.8µM*	?	16µM*	2%
COc1ccccc1N1CCN(Cc2cc3c(cc2[N+](=O)[O-])OCO3)CC1	.	0	?	.	8%	.
CCN1C(=S)SC(=O)C1=C1C=C(C)N(Cc2ccco2)C(C)=C1	?	-14	?	?	14µM*	5%
O=C(c1cccc(Oc2ccc([N+](=O)[O-])cc2)c1)N1CCOCC1	.	.	59%	.	9%	.
COc1ccccc1-c1cc2nc(C)c(CCC(=O)Nc3ccc(Br)c(C)c3)c(C)n2n1	?	.	-7%[59 µM]	-15%	.	?
Cc1ccc(SCC(=O)OCC(=O)N(CC(C)C)c2c(N)n(Cc3ccccc3)c(=O)[nH]c2=O)cc1C	.	.	-34%	.	.	.
COc1cc(C(=O)O)cc(OC)c1OCc1cc(C(=O)O)oc1C	0%	-1	50µM*	-8%	17%	-6%
COc1ccc(NC(=S)Nc2ccccc2)c(OC)c1	-13%	1	16µM*	-9%	-18%	-5%
O=C(NC(=S)Nc1ccccc1N1CCCC1)c1ccco1	?	-38*	.	?	32µM*	-3%
CNc1cccccc1=S	-29%	6	3.5µM*	13µM*	2%	?
